From PubChem
SW480 rerep: induces DNA re-replication in SW480 colon adenocarcinoma cells. SW480 DNA re-replication, Hoechst DNA content imaging, 48 h. Potency, µM (doses to about 46.1 µM), usual class: activators. 1.8% of 340,000 active; note: nearly all actives have a fitted effect of over 55% in size
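Per well, 250 cells were exposed to pinned compound for 48 hr. Nuclear DNA was visualised with Hoechst (40 min, 37 C) and total object intensity recorded by fluorescence scanning.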
KB-V1 MDR tox: kills drug-selected multidrug resistant KB-V1 cells | KB-V1 MDR cells viability, CellTiter-Glo, 72 h | Potency, µM (series often up to 46.1 µM), hits mostly cytotoxic | 3.4% of 400,000 active; note: nearly all actives have a fitted effect of over 60% in size
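Potencies derive from concentration-effect curves fitted to normalized luminescence (CellTiter-Glo) of KB-V1 cells treated for 72 h at 37 degrees C in phenol-red-free DMEM containing 10% FBS.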
MCF10A rerep: DNA re-replication induction in MCF 10a cells | MCF 10A DNA re-replication, Hoechst nuclear intensity, 48 h | Potency, µM (highest dose often 46.1 µM), usual class: activators | 2.9% of 350,000 active | AID 624296; note: nearly all actives have a fitted effect of over 50% in size
ELG1 DNA repair: inhibitors of ELG1-dependent DNA repair in HEK293T cells; HEK293T ELG1-luciferase reporter, luminescence, 16 h; DNA damage induced by 5-fluorouridine; Potency, µM (series often up to 46.1 µM), usual class: inhibitors; 2.3% of 330,000 active; note: nearly all actives have a fitted effect of over 55% in size
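In this reporter screen, reduction of luminescence relative to DMSO vehicle indicated activity. Compounds and 5-fluorouridine were added together to 2,000 cells per well, incubated for 16 hr at 37 °C, then developed with ONE-Glo.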
KB-3-1 cytotox: KB-3-1 parental cell cytotoxicity. KB-3-1 viability, CellTiter-Glo ATP luminescence, 72 h. Potency, µM (doses to about 46.1 µM), usual class: cytotoxic. 1.4% of 400,000 active; note: nearly all actives have a fitted effect of over 60% in size
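Luminescent ATP read-out (CellTiter-Glo) measures survival of drug-naive KB-3-1 cells after 72 h compound exposure at 37 °C. Titration series was screened from lowest to highest concentration, with DMSO vehicle plates as background controls.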
A number is an active result; - = inactive; ? = inconclusive; . = no result given; ! = not confirmed by another sample. Rows were chosen to be rich in hits. Some 8.1% of all compounds tested hit in one or more screens of this group. Calls come from the whole dose curve; as a rule, active = well fitted curve in the direction sought with a large enough effect; inconclusive = small, poorly fitted or top-dose-only effect, or another doubt; inactive = no such curve, though single readings can be large; an effect the other way counts as inactive or inconclusive.

SMILES | SW480 rerep | KB-V1 MDR tox | MCF10A rerep | ELG1 DNA repair | KB-3-1 cytotox
COc1ccc(-n2nc(C(=O)Nc3cc(C)ccn3)c3c4ccccc4n(C)c3c2=O)cc1 | . | - | . | . | -
CCOC(=O)C1CCN(Cc2cc(C(C)C)c(O)c(C(C)C)c2)CC1 | - | ? | ? | - | -
Cc1cccc(NC(=S)N=Nc2c(O)[nH]c3ccccc23)c1 | ? | - | 6.5µM | - | -
Cc1ccc(O)c(C(=O)CC(=O)c2ccccc2Cl)c1 | - | 7.3µM | ? | - | ?
C[n+]1c(-c2ccccc2)cc2c(=Cc3ccccc3)c3ccccc3n21 | ? | ? | 21µM | . | ?
Cc1ccc(NC(=O)N2N=C(c3ccc(F)cc3)CC2c2ccc(F)cc2)cc1 (configuration not stated) | 5.2µM | 23µM | - | ? | -
O=C(Nc1ccc(F)cc1)c1ncn(-c2ccccc2)n1 | . | - | . | . | -
COc1ccc(CN2CCN(S(=O)(=O)c3ccccc3)CC2)c(OC)c1 | - | 18µM! | - | - | -
COC(=O)[C@@]1(Sc2ccc(C)cc2)CC(=O)N[C@@H]1c1ccco1 | . | ? | . | . | -
CC(C)c1nc2oc3c(NCc4cccnc4)ncnc3c2c2c1CCC2 | - | ? | ? | 8.2µM | -
O=C(N[C@@H]1CC[C@@H](CCNC(=O)C2CCOCC2)O[C@@H]1CO)c1ccncc1 | . | - | . | . | -
O=C(CN(Cc1cccs1)C(=O)CSc1nnc(COc2ccccc2)o1)NC1CCCCC1 | - | - | - | 18µM | -
CC(=O)Oc1ccccc1N(C(C)=O)S(=O)(=O)c1ccc2ccccc2c1 | - | - | - | - | -
Nc1nc2[nH]cc(CCc3ccc(C(=O)NC(CCC(=O)O)C(=O)O)cc3)c2c(=O)[nH]1 (configuration not stated) | - | . | - | . | .
Cc1ccc(-n2c(C)cc(/C=C3/C(=N)N4C(c5ccccc5)=CSC4=NC3=O)c2C)cc1 | - | - | ? | - | -
C=Cc1ccc(Cn2c(C)c(CNCc3ccc(SC)cc3)c(C(=O)O)c2C)cc1 | . | ? | . | . | -
Cc1cccn2c(=O)c3cc(C(=O)NCc4ccco4)c(=N)n(C4CCCCC4)c3nc12 | 16.4µM | ? | 23.1µM | ? | -
Cc1ccc(S(=O)(=O)NCC(=O)NCC(=O)OCc2c(F)cccc2Cl)cc1 | 18µM | - | - | - | -
Cn1c(-c2c(N)n(CCc3ccccc3)c3nc4ccccc4nc23)nc2ccccc21 | 8.2µM | 15µM | ? | 9.2µM | ?
C/C(=N/NC(=O)c1cccs1)c1ccc(NC(=O)COc2ccc(Cl)cc2)cc1 | ? | - | 5.2µM | - | ?
COCCNC(=O)Nc1ccc2nc(-c3cccs3)c(-c3cccs3)nc2c1 | ? | - | 23.1µM | ? | -
CCCCSCCCNC(=O)c1cn(C)c2ccc(S(=O)(=O)N3CCCCC3)cc2c1=O | . | - | . | . | -
N=c1c(-c2nc3ccccc3[nH]2)cc(C(=O)c2ccco2)nn1-c1ccccc1 | 7.31µM | - | - | 16.4µM | -
COc1ccc(-n2ccnc(SCC(=O)NCc3ccc(C)cc3)c2=O)cc1Cl | - | - | - | - | -
O=C(CSc1nc(N2CCOCC2)nc(N2CCOCC2)n1)Nc1ccc([N+](=O)[O-])cc1 | - | . | ? | 16µM | .
SMILES | SW480 rerep | KB-V1 MDR tox | MCF10A rerep | ELG1 DNA repair | KB-3-1 cytotox
COc1ccc(NC(=O)N2CCN(c3cccc(C(F)(F)F)c3)CC2)cc1OC | - | 13µM | - | ? | -
COC(=O)[C@@]12CCCCN1[C@H](c1ccc(-c3ccc4c(c3)OCO4)cc1)[C@H]1C(=O)N(C)C(=O)[C@H]12 | - | - | 3.7µM | ? | -
COc1cc(C(=O)N2CCCc3ccccc32)cc(OC)c1OC | ? | ? | 10µM | ? | ?
O=C1C2=C(Nc3ccccc3SC2c2ccco2)c2ccccc21 (configuration not stated) | - | - | 16.4µM | - | -
NC(=S)NNC(=O)[C@@H]1CCCC[C@@H]1C(=O)O | 0.52µM | - | - | - | -
C[n+]1ccnc2cc(Cl)ccc21 | . | 5.8µM | . | . | 4.1µM
COc1ccc(-n2c(-c3cc(-c4ccccc4)sc3N)n[nH]c2=S)cc1 | - | - | - | - | ?
O=C(Nc1ccc(Br)cc1Cl)c1cnn2c1NC(=C1CC1)C=C2C(F)F | . | - | . | . | -
CN(C)S(=O)(=O)c1ccc2c(c1)nnn2CCNC(=O)Nc1ccc(Cl)cc1 | . | - | . | . | -
COc1cccc(C=NNC(=S)NN=Cc2cccc(OC)c2OC)c1OC | - | ? | 18.4µM | . | -
COc1ccc(OC)c(-c2nnc3n2N=C(c2ccc(OC)c(OC4CCCC4)c2)CS3)c1 | 0.73µM | 4.6µM | ? | ? | 0.92µM
Cc1ccc(S(=O)(=O)Oc2ccccc2N2C(=O)C3CC=CCC3C2=O)cc1 (configuration not stated) | - | 8.2µM | - | - | -
Brc1ccc(CN2CCc3nc(N4CCN(c5ncccn5)CC4)ncc3C2)cc1 | . | - | . | . | -
COc1ccccc1-c1nnc(SCC(=O)N2CCCC2)o1 | - | - | - | ? | -
Cc1ccccc1CNCCCSc1nnnn1C | . | - | . | . | -
Oc1ccc(C=Nc2ccc(N3CCOCC3)cc2)c(O)c1 | ? | ? | ? | - | -
O=C(CSC(=S)N1CCCC1)N(Cc1nnc(-c2ccccc2Cl)o1)C1CC1 | - | 4.6µM | - | ? | -
Cc1ccc(N2C(=O)C3C4C=CC(CNC(=S)N5CCN(c6ccccc6)CC5)(O4)C3C2=O)cc1 (configuration not stated) | - | - | ? | - | -
NC(Cc1ccc(C(F)(F)F)cc1)c1csc(Nc2ccc(C(=O)c3ccccc3)cc2)n1 (configuration not stated) | . | 23µM | . | . | ?
CC(=O)Nc1cccc(NC(=O)c2cc(-c3cccnc3)nc3ccc(Br)cc23)c1 | ? | - | 11.6µM | ? | -
COc1cc(OC)cc(C(=O)Nc2ccc(-c3nc4cc(C(C)C)ccc4o3)cc2)c1 | . | - | . | . | -
CN(C(=O)COC(=O)/C=C/c1ccc(F)cc1)c1c(N)n(Cc2ccccc2)c(=O)[nH]c1=O | - | - | - | - | -
O=C(Nc1ccccc1F)c1ccc(CN2CCc3ccccc3C2)cc1 | ? | 21µM | ? | - | 9.2µM
COc1ccccc1C(CNc1ncnc2sc(C)c(C)c12)N(C)C (configuration not stated) | ? | - | ? | - | -
CCOc1ccc2nc(NC(=O)CN3CCC(n4nnc5cc(F)ccc54)CC3)sc2c1 | - | 21µM | ? | 9.2µM | ?
COc1ccc(-c2cc(C(C)=O)c(C)n2CCC(=O)Nc2ccc(C)c(Cl)c2)cc1 | . | - | . | . | -
CN(C)CCNC=C(C(=O)Nc1ccc(Cl)cc1Cl)C(=O)Nc1ccc(Cl)cc1Cl | ? | ? | ? | ? | -
O=C(c1cccs1)c1no[n+]([O-])c1C(=O)c1cccs1 | 13µM | ? | 11.6µM | ? | ?
CCn1c(SCc2nc3ccccc3[nH]2)nnc1-c1cccnc1 | - | ? | - | - | -
